Test results as given in ChEMBL document CHEMBL3988442, “University of Dundee, Small-Polar-MMV Screening Library” (2021).
The campaign covered roughly 48,000 compounds. About 13,000 (27%) showed an effect of 50% or more. The list shows a part of the results.

Each compound was assayed on Wolbachia pipientis (assay: Anti-Wolbachia Cell-Based Screen). Details: 5 µM.
Format: functional
Parameters: scale not given: in the data most compounds retested in dose-response had high values

SMILES | Percent Effect [%]
CCS(=O)(=O)c1ccc(N2CCC(N)CC2)cc1 | -6.106
CC(C)(C)C(=O)N1C[C@H](c2ccsc2)[C@H]2CN(C3CCCCC3)CC[C@H]21.Cl | 142.3
CN(C)CCN1CCOCC2(CCCN(C(=O)c3ccccn3)C2)C1.O=C(O)C(F)(F)F.O=C(O)C(F)(F)F (configuration not stated) | -9.412
NC(=O)N1CCCC(C(=O)NCCOc2ccc3c(c2)OCO3)C1 (configuration not stated) | 6.711
CS(=O)(=O)N1C[C@@H]2COC[C@]2(C(=O)NCCc2cccs2)C1 | -42.96
COc1ccccc1NC(=O)NC(C)c1nc[nH]n1 (configuration not stated) | -1.106
CC(=O)N1C[C@@H](c2ccsc2)[C@@H]2CN(Cc3ccccc3)CC[C@@H]21 | 3.604
CCOC1CC2(CCN(c3cnccn3)CC2)c2ccccc21 (configuration not stated) | 15.96
Nc1cccc(C2CN(C(=O)CN3CCOCC3)CCO2)n1 (configuration not stated) | 104.8
COc1c(F)cc(-c2cn(CCn3c(C)cc(C)nc3=O)nn2)cc1Cl | -4.684
CCOC1CCN(CC(=O)Nc2oc(C)c3c(C)n[nH]c(=O)c23)CC1 | -5.173
CC(=O)N1CCCN(C(=O)NC(C)c2csc3ccccc23)CC1 (configuration not stated) | -8.175
O=C(CS(=O)(=O)Cc1nnnn1C1CC1)NCC1CC1 | -6.472
Cc1cc(C(=O)N2CCOC[C@H](Oc3cnccn3)C2)c(C(F)(F)F)o1 | 1.166
Cc1noc(CN2CCN(C(=O)c3ccccn3)CC2)n1 | -3.094
O=C(NCCCO)Nc1ccccc1 | -6.748
CC(C)C(C)(CNC(=O)OC(C)(C)C)NC(=O)c1cnccn1 (configuration not stated) | 1.478
Cc1nnc(C(C)N2CCN(Cc3ccc4c(c3)OCO4)CC2)o1 (configuration not stated) | 12.94
Cc1ccc(F)c(C(=O)N2CCN(S(C)(=O)=O)[C@@H](C)C2)c1 | 7.436
Cc1cnc2n(c1=O)C(CC(=O)NCc1ccccc1Cl)CS2 (configuration not stated) | 121.9
CSc1ccc(NCC(=O)Nc2c(C)nn(C)c2C)cc1F | -13.07
CC(C)C1CN(c2ncccn2)CCC(=O)N1CC1CC1 (configuration not stated) | -33.18
Cn1cccc1CN1CCC2(CCCN(C(=O)c3cccnc3)C2)CC1.O=C(O)C(F)(F)F.O=C(O)C(F)(F)F | 3.692
CCC(C)N(Cc1cccnc1)Cc1cc2c(cc1Cl)OCO2 (configuration not stated) | -26.91
Cc1ccc(S(=O)(=O)Nc2ccc(N3CCOCC3)cn2)cc1 | 3.4
Cc1ccsc1CCNC(=O)C1(Oc2cccnc2C)CCNCC1 | 14.81

SMILES | Percent Effect [%]
Cc1ccc(-c2nc(C(=O)N(C)CC(=O)N(C)C)cs2)c(C)c1 | -25.77
Cn1nc2c(cc1=O)CN(Cc1nnc(-c3ccco3)o1)CC2 | -2.817
Cc1c(C(C)NCc2cnn(C)c2)cnn1-c1ccccc1 (configuration not stated) | 2.501
CCCC(O)CN1CCC(=O)N(CC)Cc2cc3c(cc21)OCO3 (configuration not stated) | 85.4
CC1(C)Cc2nc(C(C)(C)C)ncc2C(NC(=O)Cc2nnn[nH]2)C1 (configuration not stated) | 84.56
CCCc1cc(=O)[nH]c(SCc2ccccn2)n1 | 119.2
CCS(=O)(=O)N1CCC2(CCCC(=O)N2C)CC1 | 1.174
CNS(=O)(=O)CCN1CC(c2ccccc2)(c2ccccc2)CCC1=O | 8.028
COc1cc(N2CCC3(CCN(C(=O)c4cccnc4)CC3)C2)ncn1.O=C(O)C(F)(F)F | -2.068
COc1cc(CNCCc2nc(C)cs2)cc2c1OCCO2.Cl | -10.19
CCOc1ncccc1CNc1cc(COC)ncn1 | -5.284
COCC(O)CN(C)C(=O)NC1CCN(Cc2ccccn2)CC1 (configuration not stated) | 9.175
COC(=O)N1CC(C)=C(C)CN1C(=O)Nc1cccc(Cl)c1 | 127.6
c1cc(N2CCC(c3nnc(Cn4ccnc4)n3C3CC3)CC2)ccn1 | -8.252
CCOCCn1nc(C)cc1C(=O)N(C)Cc1cccc2ncccc12 | 6.003
CC(NC(=O)Nc1cccnc1N1CCOCC1)c1ccccc1 (configuration not stated) | -4.6
CC(C)C(C(=O)O)c1cccc(Cl)c1 (configuration not stated) | -23.59
O=C(Cn1ccc2ccccc21)Nc1cc(N2CCCC2)ncn1 | -7.456
CN1CC(=O)N(c2ccccc2)CC12CCN(Cc1cccnc1)C2.O=C(O)C(F)(F)F.O=C(O)C(F)(F)F.O=C(O)C(F)(F)F (configuration not stated) | -4.544
CN(CC(O)C1CC1)C(=O)Nc1ccc(F)c(-n2cccc2)c1 (configuration not stated) | 2.69
Cc1ccc(-c2nccn2-c2ccc(OC3CCN(C)CC3)cc2)o1 | 109.9
COCCNC(=O)[C@@H]1CN(c2ncccn2)C[C@H]2OCC[C@H]21 | -43.81
Cc1ccc(N2CCc3c(CN(C)Cc4ccco4)cncc3C2)nn1.Cl.Cl | 99
CCC(NC(=O)c1nn(C)cc1C(=O)O)c1ccccc1 (configuration not stated) | 82.78
Cc1nc(C)c(CC(=O)Nc2ncc(C)s2)c(=O)[nH]1 | -6.358
O=C(NCC(=O)N1CCCC(c2ccccc2)CC1)c1ccoc1 (configuration not stated) | 114.1

SMILES | Percent Effect [%]
Cc1cc(N2CCC3(CCCN(C4CCOCC4)C3=O)C2)ccn1 (configuration not stated) | 118.2
CCN(CC)CCNC(=O)c1ccc(-n2ccc3ccccc32)s1 | 94.19
COc1ccc(CC(=O)N2CCCC(Cn3cc(CN)nn3)C2)cc1 (configuration not stated) | -29.22
Cc1noc(-c2ccc(N(C)Cc3ccncc3C)nc2)n1 | -8.712
CCC(C)NC(=O)CS(=O)(=O)Cc1cc(Cl)ccc1OC (configuration not stated) | 28.04
CC(C)Cc1noc(CN2CCCC(Cn3cncn3)C2)n1 (configuration not stated) | 3.537
CC(=O)N1CCN(C(=O)c2cnn(-c3ccccc3Cl)c2)CC1 | -0.729
CC(C)N(C)S(=O)(=O)N(C)Cc1cnn(C)c1 | -10.04
C[C@@H]1CN(C(=O)C2(Cn3cccn3)CC2)CC[C@@]1(O)C1CCOCC1 | 103.7
CC(C)(C)OC(=O)N1CCC[C@H](NCc2cc[nH]c2)C1 | -5.919
Clc1cccc(Cl)c1CN(CCCN1CCOCC1)Cc1cccnc1 | 149.3
O=C(N[C@H]1CC[C@H](O)CC1)c1ccc2nc(-c3ccccc3)cn2c1 | -19.25
COc1cc(C)cc(C(C(=O)O)N(C)Cc2ccon2)c1OC (configuration not stated) | -2.337
CCS(=O)(=O)N1CCC2(CCN(Cc3cccc(OC)c3)CC2)CC1.O=C(O)C(F)(F)F | -27.27
N#Cc1cc(NS(=O)(=O)c2ccc(C(=O)O)cc2F)ccc1F | -1.66
O=C(NCc1nc(NC2CCCC2)c2cc(Cl)ccc2n1)c1cncs1 | -2.993
COCCOc1ccc(-c2noc([C@@H]3CCCN3C3CCC3)n2)cn1 | -15.03
CNc1cccc(C2CN(C(=O)CNS(C)(=O)=O)CCO2)n1 (configuration not stated) | 125.9
Cc1cccc(-c2ccc(C(=O)NCCN3CCOCC3)c(=O)[nH]2)c1 | 3.561
CCC(C)C(=O)NS(=O)(=O)c1ccc(C#N)cc1C(F)(F)F (configuration not stated) | 121.4
NC(=O)c1ccc(N2CCN(Cc3ccc(F)cc3Cl)CC2)nn1 | 4.526
O=C([C@@H]1Cc2[nH]cnc2CN1CC1CC1)N1CCCC1 | 2.393
CCOc1cccc(C(C)NCc2c(C)nn(C)c2N(C)C)c1 (configuration not stated) | 98.21
CC(C(=O)NCc1ccc(N2CCCCC2)nc1)n1cncn1 (configuration not stated) | 91.32
CC(C)Cc1noc(CN2CCOCC2C)n1 (configuration not stated) | 87.61
Cn1c(C(F)(F)F)nn(CCNC(=O)c2cnc3ccccc3n2)c1=O | 1.982

SMILES | Percent Effect [%]
O=c1n(Cc2cccc(C(F)(F)F)c2)nc2ncccn12 | 134.4
CC(=O)N1CCc2[nH]cnc2C12CCN(CC1CCOC1)CC2 (configuration not stated) | -0.2967
Cc1cnn(CC2CCN(CC(O)c3ccccc3)CC2)c1 (configuration not stated) | 3.63
Cc1noc(NC(=O)c2ccc(OC(F)(F)F)cc2)n1 | 14.41
Cc1cc(Cl)c2c(c1)C1(NC(=O)c3cccnc3N1)C(=O)N2 (configuration not stated) | -1.916
CC(Nc1ccn(Cc2ccccn2)n1)C(=O)NC(C)(C)C (configuration not stated) | 22.79
CC(C)Oc1ccccc1-c1cc(CN)ccc1F | 10.62
CCc1cnc2c(c1Nc1ccncc1)c(=O)n(C)c(=O)n2C | 1.173
COCc1nnc(C(=O)N(C)Cc2ccc(OC)cc2)o1 | -21.92
Cc1c[nH]c(CN2CCCCC2CCN(C)C)c(C)c1=O (configuration not stated) | -7.535
CCN(C)C1CCCc2nc(C)sc21 (configuration not stated) | -11.76
Cc1c(F)cccc1S(=O)(=O)NCCN.Cl | -3.419
Cc1cc(C(=O)N2CCc3nc(N4CCCC4)nc(C)c3CC2)c(C)o1 | 102.5
Cc1ncc2c(n1)CN(CC(=O)Nc1c(C)nn(C)c1C)CC2 | 114.4
O=C(CCc1ccsc1)N1CCC(Nc2cccnn2)CC1 | 87.13
Cc1ccc(C#N)c(N2CCC3(CCCN(C4CCOCC4)C3=O)C2)n1 (configuration not stated) | 93.97
Cc1nn(C)c(C)c1CCC(=O)N1CCCC1Cn1cccn1 (configuration not stated) | 11.22
CCOCC(=O)N1CCC(Cc2nnc(SC)n2C)CC1 | 5.722
CCN1C(=O)[C@]2(CC[C@@H]3CN(C(=O)NCC(C)C)C[C@@H]32)N=C1C | 1.741
O=C(O)C1(Oc2ccc3c(c2)OCO3)CCN(C2CCOCC2)CC1 | 140.6
CCn1cc(CN2CCC(O)(Cn3ccc4ncccc43)CC2)cn1 | 79.32
Cc1ccc(C(C)(O)CNC(=O)c2sccc2Br)o1 (configuration not stated) | 16.11
CN(C)c1ncnc2c1CCN(C(=O)c1cccnc1)CC2.O=C(O)C(F)(F)F | 9.198
Cc1nc(Cc2ccc(F)cc2)cc(C2COCCN2)n1.Cl (configuration not stated) | 104.2
